Compounds with a hit are over-represented: about 3.9% of the library has one in this group of screens.
Wnt act – activators of Wnt/beta-catenin signaling; Wnt/beta-catenin reporter cell assay, activator, plate reader; activation, % at 9.35 µM; 300,000 tested, 1.2% active; AID 743398; in the data active means activation above about 30%, passing the limit was not always enough; inconclusive means no clear call, values can overlap the other calls;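 further: 0% = neutral control wells and 100% = positive control wells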
esBAF inh – blocks esBAF chromatin remodeling in mouse ES cells; 350,000 tested, 2% active; reporter increase, % at 12.5 µM; Bmi1-luciferase knock-in reporter, 24 h; 100% = twice the neutral-well signal; AID 602393; in the data active means activation above about 40%; inconclusive means no clear call, values can overlap the other calls;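 further: 0% = median of the plate's neutral control wells and 100% = double that signal; a rise in the Bmi1 reporter signal indicates esBAF inhibition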
MITF act – MITF TRPM1 promoter activation in melanoma cells; SK-MEL-5 TRPM1-promoter luciferase, 24 h; % of positive control, neutral wells = 0; activation, % at 12.5 µM; 300,000 tested, 0.75% active;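 active means mean activation of at least 80% with every replicate also reaching 80%; inconclusive means mean reaches 80% but some replicate falls short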;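 further: 0% = neutral control wells and 100% = parthenolide positive control wells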
HSF1 activator – increases HSF-1 driven luciferase reporter signal. 300,000 tested, 1.7% active. NIH3T3-HGL HSF-1 luciferase reporter, MG132, 8 h; 100% = twice DMSO control signal. AID 504408. activation, % at 9 µM;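 active means mean replicate activation of at least 50% with a set share of replicates each reaching 50%; inconclusive means only one of those two conditions met; inactive means mean below 50% and too few replicates reaching it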;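 further: 0% = median of the neutral control wells and 100% = twice that signal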
HSF1 inh – HSF1 inhibition; NIH3T3-HGL HSE-luciferase, MG132-induced, luminescence 8 h; hits give low values; activity change, negative = inhibition, % at 7.5 µM (by protocol); AID 2098; 300,000 tested, 0.77% active;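 active means more than half of replicate wells show activity change below -50%, luminescence cut by over half; inconclusive means some wells, but at most half, below -50%; inactive means no replicate well below -50%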;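 further: luciferase reports HSF-1 transcriptional activity via heat shock element; 0% = median of DMSO wells and -100% = zero luminescence signal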
Numbers without * were called inactive; ? = inconclusive; . = no result shown.

SMILES	Wnt act	esBAF inh	MITF act	HSF1 activator	HSF1 inh
NCCCCCc1nnc(SCC(=O)Nc2cccc(Cl)c2)o1	.	8	-9	0	-4
CCN1CCN(c2ccc(NC(=O)c3ccc(Br)o3)cc2)CC1	12	20	79	56*	14
CS(=O)(=O)c1ccc2nc(NC(=O)c3cc4ccccc4o3)sc2c1	17	67*	31	7	14
O=C(C[C@H]1CC[C@@H](NS(=O)(=O)c2ccccc2)[C@H](CO)O1)NCc1ccncn1	.	2	.	.	.
Cc1c(C)n(Cc2ccccc2)c2ccc(C(=O)O)cc12	1	.	.	30	2
CC(=O)c1c(C)nc(-c2ccccc2)nc1N	0	8	17	.	.
COc1ccc2nc(-c3ccccc3)nc(SC)c2c1	12	47*	27	.	.
CCOC(=O)c1ccc(NC(=O)c2cc3ccccc3o2)cc1	.	25	111*	24	21
Cc1ccc(S(=O)(=O)N2C[C@@H](O)COC[C@H]3O[C@@H](CC(=O)NCC4CCCCC4)CC[C@@H]32)cc1	.	-2	.	.	.
O=C(N/N=C/c1ccccc1O)c1cccc(C(F)(F)F)c1	.	.	-40	-7	10
CCOC(=O)c1c(CSCc2ccccc2)oc2ccc(O)c(CN(C)C)c12	-3	.	-4	-84	-79*
CC(=O)N1CC[C@@H]2[C@@H](CO)Nc3ccc(C#Cc4ccccc4F)cc3[C@@H]21	.	-1	.	.	.
Cc1cc(C)n2nc(SCc3ccccc3F)nc2n1	2	?	22	18	-10
COc1ccccc1NC(=O)CSc1nc2n[nH]c(C)c2c(=N)n1-c1ccccc1Cl	.	-2	0	60*	26
O=C(C[C@H]1CC[C@@H]2[C@H](COC[C@H](O)CN2Cc2ccc(C(F)(F)F)cc2)O1)N1CCc2ccccc2C1	.	13	.	.	.
Cc1cc(C)nc(Nc2n[nH]c(-c3ccccc3C)n2)n1	14	.	58	40	27
C[C@H](CO)N1C[C@H](C)[C@@H](CN(C)S(=O)(=O)c2ccccc2)Oc2ccc(NC(=O)CCCCCC(=O)Nc3ccccc3N)cc2CC1=O	.	0	.	.	.
CN(Cc1cc(-c2ccccc2)on1)C(=O)c1cc(COc2c(F)cccc2F)on1	1	54*	50	20	0
CCN=c1scc(-c2ccco2)n1/N=C/c1ccc(OC)c(O)c1	40*	54*	72	22	3
C[C@H]1CN([C@@H](C)CO)C(=O)c2cc(-c3cccc(C#N)c3)cnc2O[C@@H]1CN(C)C(=O)C1CC1	.	-7	.	.	.
Cc1cc(C)nc(Nc2nc3ccccc3s2)n1	16	.	13	14	14
O=C(N/N=C/c1ccccc1C(F)(F)F)c1ccc(O)cc1	3	.	86*	47	31
COc1ccccc1-c1cc(C(=O)NCCN2CCOCC2)no1	0	-2	14	7	-10
Cc1cc2c([nH]c3ccccc32)c2c1OC(C)(C)C=C2	1	92*	91*	43	31
O=C(NC(=S)N1CCN(c2ccc(C(F)(F)F)cc2[N+](=O)[O-])CC1)c1cccs1	-2	.	-4	-94	-94*
SMILES	Wnt act	esBAF inh	MITF act	HSF1 activator	HSF1 inh
O=C(Nc1cccc(Cl)c1Cl)c1snnc1-c1ccccc1	0	-1	5	-89	-86*
C/C(=N/NC(=O)OC(C)(C)C)c1ccco1	?	.	41	11	3
O=C1/C(=C\c2ccc3ccccc3c2)CCCc2ccccc21	.	30	41	13	12
CC(=O)N(C)C[C@H]1[C@H](c2ccc(-c3ccccc3)cc2)[C@@H](CO)N1C(=O)C1CC1	.	1	.	.	.
COc1cccc2cc(-c3nc(-c4cccs4)cs3)c(=O)oc12	59*	.	85*	47	14
COc1ccc(NC(=O)N(C)C[C@H]2OCCCC[C@@H](C)Oc3ccc(NS(C)(=O)=O)cc3C(=O)N([C@H](C)CO)C[C@@H]2C)cc1	.	2	.	.	.
COc1ccc(-c2csc(-c3ccc(C(=O)O)cc3)n2)cc1	-5	.	62	43	13
CCOC(=O)/C=C(\C)Nc1cc(C)nn1-c1ccccc1	-5	-4	5	54*	31
Cc1ccc(-c2ccc(CCC(=O)O)n2-c2cccc(O)c2)cc1	.	63*	2	35	6
CCCn1c(NCc2cccc(OC)c2O)nc2ccccc21	9	25	.	62*	32
COCC(=O)Nc1ccc2c(c1)OC[C@@H](C)N(C(=O)CC1CC1)C[C@H](C)[C@@H](OC)CN(C)C2=O	.	-6	.	.	.
Cc1nc(COC(=O)c2c(C)nn(-c3ccccc3)c2C)cs1	28	58*	86*	20	13
Cc1[nH]n(-c2ccccc2)c(=O)c1N=Nc1ccccc1	-2	.	24	41	25
Cc1ccnc(NC(=O)CNC(=O)COc2ccccc2)c1	38*	74*	90*	13	0
COc1ccc([C@@H]2CC(=O)c3c(O)cc(O)cc3O2)cc1O	40*	54*	47	.	.
C[C@@H]1CN([C@@H](C)CO)C(=O)c2cc(NC(=O)c3ccncc3)ccc2O[C@H]1CN(C)C	.	-4	.	.	.
COc1ccc(OC)c(C(=O)/C=C/c2ccccc2C(F)(F)F)c1	-4	5	-8	212*	159
N/C(=N\OC(=O)C1CCCCC1)c1cccc(Br)c1	.	45*	108*	34	23
Cc1ccc(NC(=O)C(=O)NCc2ccccn2)cc1	20	.	85*	21	13
Cc1ccc(S(=O)(=O)Nc2cccc3c2O[C@H](CN(C)C(=O)Nc2c(C)noc2C)[C@@H](C)CN([C@@H](C)CO)C3=O)cc1	.	3	.	.	.
CN1CCN(C(=O)C[C@H]2CC[C@@H]3[C@H](COC[C@@H](O)CN3C(=O)C3CC3)O2)CC1	.	-1	.	.	.
CC(=O)Nc1ccc(-c2ccnc3c2CC(C)(C(=O)NC(C)C)O3)cc1 (stereo unspecified)	41*	-1	.	.	.
CN1[C@@H]2Cn3c(ccc(-c4cccc(F)c4)c3=O)[C@H]1[C@@H](C(=O)Nc1nccs1)[C@@H]2CO	.	-1	.	.	.
CN=C1SC(CC(=O)Nc2ccccc2F)C(=O)N1/N=C/c1ccc(O)c(OC)c1 (stereo unspecified)	0	.	12	40	20
C/C(CC(=O)Nc1cccc(Cl)c1Cl)=N\NC(=O)c1ccccc1N	?	.	-30	55*	25
COC(=O)/C(C#N)=C/c1c(N2CCN(c3ccccc3)CC2)nc2ccccn2c1=O	6	36	39	36	32
CC(=O)c1cnc2c(-c3cccc(Br)c3)cnn2c1C	9	35	95*	-9	4
O=C(CSc1ccc2c(c1)OCCO2)Nc1ccc2c(c1)OCO2	-2	16	8	-10	-2

Screening data from PubChem BioAssay.
